Results reported in PubChem BioAssay (NCI).
The panel holds about 79,000 compounds, 15% with a hit somewhere; the sample as a whole holds those more often. No stated cut-off is given here; in the data, active means growth inhibition above about 70%; inactive means the rest.

Experiments:
[1] = NCI Yeast Anticancer Drug Screen. Data for the rad50 strain (AID 155);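 further: 0% = growth of vehicle-only cultures of the same strain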; details: S. cerevisiae rad50 strain growth inhibition; at 50.0 µM; stronger effect = higher value
Method in brief: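 Growth of the mutant yeast was measured after compound exposure and referenced to vehicle-treated cultures.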

[2] = NCI Yeast Anticancer Drug Screen. Data for the mec2-1 strain (AID 157); details: S. cerevisiae mec2-1 strain, at 50.0 µM, stronger effect = higher value
Method in brief: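 Readout is yeast growth inhibition, normalised to vehicle-treated controls, in the mec2-1 strain exposed to compound.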

[3] = NCI Yeast Anticancer Drug Screen. Data for the sgs1 mgt1 strain (AID 161);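 further: 0% = growth of cultures given vehicle only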; details: S. cerevisiae sgs1 mgt1 strain, at 50.0 µM, stronger effect = higher value
Method in brief: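 Compounds are added to genetically altered yeast, and growth is compared with cultures given vehicle alone to give percent inhibition.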

[4] = NCI Yeast Anticancer Drug Screen. Data for the cln2 rad14 strain (AID 165);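 further: 0% = growth equal to vehicle treated cultures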; details: S. cerevisiae cln2 rad14 strain, at 50.0 µM, stronger effect = higher value
Method in brief: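 Relative to vehicle controls, growth inhibition of compound-treated cln2 rad14 yeast was recorded.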

[5] = NCI Yeast Anticancer Drug Screen. Data for the bub3 strain (AID 167); details: S. cerevisiae bub3 mutant strain, at 50.0 µM, stronger effect = higher value
Method in brief: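 Whole-cell yeast assay. The mutant strain was incubated with compounds, and growth inhibition was determined by comparison with vehicle-treated cells.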

[6] = NCI Yeast Anticancer Drug Screen. Data for the mlh1 rad18 strain (AID 175); details: S. cerevisiae mlh1 rad18 strain growth inhibition; at 50.0 µM; stronger effect = higher value
Method in brief: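 Test agents were incubated with a yeast strain of defined genotype (DNA damage repair defect). Inhibition of growth was derived by comparison with vehicle-exposed cultures.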

Measured: growth inhibition

NC(CCc1ccc2c(c1)OCO2)C(=O)O (stereo not drawn)
inactive: [1] 5.35% | [2] -11.8% | [3] -3.55% | [4] -47% | [5] -5.8% | [6] 22.9%

O=C(/C=C(\O)c1ccc(Cl)cc1)C(=O)NN=C(c1ccccc1)c1ccccc1
inactive: [1] 39% | [2] 33.7% | [3] 3.1% | [4] 7.2% | [5] 14.5% | [6] 8.6%

CCNCC(=O)Nc1ccc(C(=O)OC)cc1
inactive: [1] -8% | [2] -29.4% | [3] -9.9% | [4] -20% | [5] 1.45% | [6] -28.9%

COc1cc2c(cc1N)-c1ccc(N)cc1C2O (stereo not drawn)
inactive: [1] 7.55% | [2] 3.65% | [3] -9.05% | [4] 17.3% | [5] 17.1% | [6] 1.05%

CCCCN=NNc1cn(C2OC(CO)C(O)C2O)c(=O)[nH]c1=O (stereo not drawn)
inactive: [1] -22.4% | [2] 0.9% | [3] 4.85% | [4] 13.3% | [5] 10.8% | [6] 21.8%

CCC1(c2ccc(N3C(=O)c4cc(OC)c(OC)cc4C3=O)cc2)CCC(=O)NC1=O (stereo not drawn)
inactive: [1] -6.25% | [2] 7.65% | [3] -7.25% | [4] -16.1% | [5] -16% | [6] -32.8%

CC(C)(C)C(=O)[CH-]C(=O)C(C)(C)C.CC(C)(C)C(=O)[CH-]C(=O)C(C)(C)C.CN(C)c1ccc([O-])cc1.CN(C)c1ccc([O-])cc1.[Ti+4]
inactive: [1] -20.8% | [2] -16.5% | [3] -12.2% | [4] 12.2% | [5] 5.4% | [6] -11.2%

CC(=O)Nc1ccc(/C=N\NC(=S)Nc2ccc(F)cc2)cc1
inactive: [1] -13.4% | [2] -12.7% | [3] -3.9% | [4] -53.1% | [5] 4.65% | [6] -18.8%

Clc1ccc(Cl)c(-c2csc(-c3cccnc3)n2)c1
inactive: [1] 4.95% | [2] -11.6% | [3] 12.5% | [4] -34.5% | [5] 7.6% | [6] 17.9%

CC1(C)CC2=C(Sc3ccccc3N2)C(=O)C1C(=O)C(=O)Nc1cccc([N+](=O)[O-])c1 (stereo not drawn)
inactive: [1] -22.1% | [2] -22.8% | [3] -11.7% | [4] -35.9% | [5] 2% | [6] 1.1%

NCc1ccccc1[N+](=O)[O-]
inactive: [1] 11.4% | [2] 6.2% | [3] 3.5% | [4] -1.6% | [5] 3.5% | [6] 12%

CCCCSc1nc2ccc(N=Cc3ccccc3O)cc2s1
inactive: [1] -19.6% | [2] -11.2% | [3] -4.45% | [4] -17.7% | [5] -5.75% | [6] -22.4%

COc1cc(NS(=O)(=O)c2ccccc2)c2nc3ccc(Cl)cc3nc2c1
inactive: [1] 3.6% | [2] -8.4% | [3] -25.1% | [4] 3.3% | [5] -7.25% | [6] 12.3%

COc1ccccc1C(=O)NO
inactive: [1] -14.1% | [2] -27.2% | [3] -22.9% | [4] 8.05% | [5] -14.2% | [6] -7.55%

COC(=O)C1(C(=O)OC)C2CCCCC21 (stereo not drawn)
inactive: [1] 4.65% | [2] 9.3% | [3] -6.6% | [4] 12.8% | [5] -13.9% | [6] 7.1%

O=C1CCCC/C1=C1/SC(=Nc2ccccc2)C(=Nc2ccccc2)N1c1ccccc1
inactive: [1] 21.2% | [2] 16.1% | [3] 16.2% | [4] 31% | [5] 19.1% | [6] 8.6%

[O-]/[N+](=C\c1ccc(OCc2ccccc2)cc1)c1ccccc1
inactive: [1] 16.5% | [2] -18.4% | [3] -20.7% | [4] -2.65% | [5] -4.25% | [6] -13.5%

O=C(O)CCC(NC(=O)c1ccc(Nc2nc3ccccc3nc2C(=O)O)cc1)C(=O)O (stereo not drawn)
inactive: [1] -2% | [2] -11.2% | [3] -6.15% | [4] 3% | [5] 0% | [6] 0.65%
